Data reported in PubChem BioAssay.
The source made the active and inactive calls. Unless noted, no rule for the calls is given here.

Assay: modifiers of HSF1 nuclear foci, imaging, Selleck Cancer Library (AID 1347162; in the data active = plate-normalised HSF1 focus index below about 0.46)
Conditions: human cells, at 10 µM; SSMD: measured here: HSF1 foci SSMD mean; cell count: measured here: cell number; plate-normalised HSF1 focus index: stronger effect = lower value

Compound | SSMD | plate-normalised HSF1 focus index | cell count
O=C1c2ccccc2-c2nc3nonc3nc21 | -15 | 0.229 (active) | 3090
N#CC[C@@H](C1CCCC1)n1cc(-c2ncnc3[nH]ccc23)cn1 | 2.05 | 1.12 (inactive) | 7030
O=C(Nc1ncc([N+](=O)[O-])s1)c1ccc([N+](=O)[O-])c(Cl)c1 | 2.47 | 1.15 (inactive) | 7090
CO[C@H]1/C=C\C=C(/C)C(=O)NC2=CC(=O)C(NCCN(C)C)=C(C[C@@H](C)C[C@H](OC)[C@H](O)[C@@H](C)/C=C(\C)[C@@H]1OC(N)=O)C2=O | 3.16 | 1.12 (inactive) | 7300
CC[C@@H](C(=O)[C@@H](C)[C@@H](O)[C@H](C)[C@@H]1O[C@@H]([C@@H](CC)C(=O)O)CC[C@@H]1C)[C@H]1O[C@]2(C=C[C@@H](O)[C@]3(CC[C@@](C)([C@H]4CC[C@](O)(CC)[C@H](C)O4)O3)O2)[C@H](C)C[C@@H]1C | 4.08 | 1.26 (inactive) | 7580
COC(=O)c1ccc(O)c(NC(=O)COc2ccc(C34CC5CC(CC(C5)C3)C4)cc2)c1 | -6.52 | 0.766 (inactive) | 7200
CCCCCCCCCCCCCCCCCCOP(=O)(O)OC1CC[N+](C)(C)CC1 | -3.23 | 0.793 (inactive) | 7160
N#C/C(=C1/Nc2ccccc2S1)c1ccnc(NCCc2cccnc2)n1 | 2.72 | 1.16 (inactive) | 6770
COC(=O)[C@H](CCCN=C(N)N)NS(=O)(=O)c1ccc(C)cc1 | 1.44 | 1.08 (inactive) | 7120
COc1cc(C(=O)NC(=S)Nc2cccc(NC(=O)c3ccccc3)c2)cc(OC)c1OC | 4.07 | 1.24 (inactive) | 6830
O=C1Nc2ccc(-c3cccnc3)cc2/C1=C/c1ccc[nH]1 | -1.39 | 0.916 (inactive) | 7060
COc1c/c(=C2/C=c3ccccc3=N2)[nH]/c1=C\c1[nH]c(C)cc1C | -6.15 | 0.614 (inactive) | 7490
O=c1c2ccccc2[nH]c(=S)n1CCN1CCC(=C(c2ccc(F)cc2)c2ccc(F)cc2)CC1 | 4.04 | 1.24 (inactive) | 6860

Assay: phospholipid biosynthesis inhibitors in animal cells, primary screen, cell-based, LOPAC library, screen 4 (AID 1347384)
Conditions: phospholipid biosynthesis inhibition screen, at 10 µM

Compound | outcome
NC(=O)c1cc[n+](CC2=C(C(=O)O)N3C(=O)[C@@H](NC(=O)[C@@H](c4ccccc4)S(=O)(=O)O)[C@H]3SC2)cc1 | inactive
CCN(CC)c1ncnc2c1ncn2[C@@H]1O[C@H](COP(=O)(O)OP(=O)(O)C(Br)(Br)P(=O)(O)O)[C@@H](O)[C@H]1O | inactive
C[C@@H]1CCN(C(=O)C(CCCN=C(N)N)NS(=O)(=O)c2cccc3c2NC[C@H](C)C3)C(C(=O)O)C1 (stereo partly specified) | inactive
C[N+](C)(C)CCOP(=O)(O)OP(=O)(O)OC[C@H]1O[C@@H](n2ccc(N)nc2=O)C(O)[C@H]1O (stereo partly specified) | inactive
Nc1cc2c(ncn2CCOCP(=O)(O)O)c(=O)[nH]1 | inactive
CC1=NN(c2cccc(C(=O)O)c2)C(=O)/C1=C\c1ccc(-c2ccc(Cl)c(C(=O)O)c2)o1 | inactive
CC(C)CC(NP(=O)(O)O[C@@H]1O[C@@H](C)[C@H](O)[C@@H](O)[C@H]1O)C(=O)NC(Cc1c[nH]c2ccccc12)C(=O)O (stereo partly specified) | inactive
Nc1ncnc2c1ncn2[C@@H]1O[C@H](COP(=O)(O)CP(=O)(O)OP(=O)(O)O)[C@H](O)C1O (stereo partly specified) | inactive
CO[C@H]1C[C@@H]2CC[C@@H](C)[C@@](O)(O2)C(=O)C(=O)N2CCCC[C@@H]2C(=O)OC([C@H](C)C[C@@H]2CC[C@@H](OC(=O)C(C)(CO)CO)[C@H](OC)C2)CC(=O)[C@H](C)/C=C(\C)[C@@H](O)[C@@H](OC)C(=O)[C@H](C)C[C@H](C)/C=C/C=C/C=C/1C (stereo partly specified) | inactive
O=C(/C=C/c1ccc(O)cc1)CC(=O)/C=C/c1ccc(O)cc1 | inactive
CC(=O)O[C@H]1CC2(C)[C@@H](C[C@@H](O)[C@H]3[C@@]4(C)CC[C@@H](O)[C@@H](C)[C@@H]4CC[C@@]32C)/C1=C(/CCC=C(C)C)C(=O)O (stereo partly specified) | inactive
N[C@H](C(=O)O)[C@H](O)c1ccc(O)c(O)c1 | inactive
O=C(O)C1=CS[C@@H]2/C(=C\c3cnc4n3CCOC4)C(=O)N12 | inactive
O=C(Nc1cc(C(F)(F)F)cc(C(F)(F)F)c1)Nc1c(Br)cc(Br)cc1-c1nn[nH]n1 | inactive
O.O.[NH2-].[NH2-].[NH2-].[NH2-].[NH2-].[NH2-].[NH2-].[NH2-].[NH2-].[NH2-].[NH2-].[NH2-].[NH2-].[NH2-].[Ru+4].[Ru+5].[Ru+5] | inactive
CC[N+](CC)(CC)CC | inactive
Cc1nc(C#Cc2cccnc2)cs1 | inactive
CCOC(=O)CN1C(=O)c2ccc3c4c(ccc(c24)C1=O)C(=O)N(CC(=O)OCC)C3=O | inactive
C[N+]1(C)C2CC(OC(=O)[C@H](CO)c3ccccc3)CC1C1OC12 (stereo partly specified) | inactive
c1ccc(-c2cnn3cc(-c4ccc(OCCN5CCOCC5)cc4)cnc23)cc1 | inactive
N=c1ccn2c(n1)OC1C(O)[C@@H](CO)O[C@H]12 (stereo partly specified) | inactive
NC(=S)c1ccc[n+]([C@@H]2O[C@@H](COP(=O)(O)OP(=O)(O)OC[C@H]3O[C@@H](n4cnc5c(N)ncnc54)C(OP(=O)(O)O)[C@H]3O)C(O)C2O)c1 (stereo partly specified) | inactive
CCOC(=O)c1ccc(C#Cc2ccc3c(c2)CC(C)(C)CS3)nc1 | inactive
Cc1cc(Nc2ncc3cc(-c4c(Cl)cccc4Cl)c(=O)n(C)c3n2)ccc1F | inactive
O=CN(O)CCCP(=O)(O)O | inactive
CO/N=C(\C(=O)N[C@@H]1C(=O)N2C(C(=O)O)=C(CSc3nc(=O)c(=O)[nH]n3C)CSC12)c1csc(N)n1 (stereo partly specified) | inactive
C[N+]1(C)CCC(OC(=O)C(c2ccccc2)c2ccccc2)CC1 | inactive
